Screening results from PubChem BioAssay.
An excerpt weighted towards active compounds, which were near 1.8% of everything screened.
LYPLA1 inh = counter-screen for PME1 inhibitors: inhibitors of human LYPLA1 | O75608 | recombinant LYPLA1, FP-Rh probe fluorescence polarization | inhibition, % at 5.9 µM | actives 0.16% (n = 320,000) | AID 2174;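 active = inhibition above the mean of all tested compounds plus 3 SD, set per campaign, cut at about 14% in these data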;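 also: inhibitors block serine hydrolase probe labeling of LYPLA1 so polarization falls; 0% = enzyme with DMSO and 100% = wells lacking LYPLA1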
Fam108B inh = blocks mouse Fam108B hydrolase in RBBP9 counter-screen; recombinant Fam108B, FP-Rh probe fluorescence polarization; inhibition, % at 9.51 µM; actives 0.33% (n = 300,000);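 active = inhibition above the screen mean inhibition plus 3 SD, computed separately per campaign, cut at about 18% in these data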;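 also: inhibitors lower polarization as less probe binds the enzyme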
LYPLA2 counter = LYPLA2 (human) inhibition in PME1 counter-screen. O95372. actives 0.38% (n = 320,000). inhibition, % at 5.9 µM. recombinant LYPLA2, FP-Rh probe fluorescence polarization;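 active = inhibition above the screen-wide mean plus 3 SD, limit set per campaign, cut at about 26% in these data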;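 also: 0% = LYPLA2 with DMSO and 100% = wells lacking LYPLA2 enzyme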
PME-1 primary = PME-1 (human) inhibition. Q9Y570. inhibition, % at 5.9 µM. recombinant PME-1, FP-Rh probe fluorescence polarization. actives 0.53% (n = 320,000). AID 2130;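 active = inhibition above the campaign mean of all compounds plus 3 SD, cut at about 26% in these data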;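 also: competitive labeling of PME-1 active site by serine hydrolase directed probe; 0% = PME-1 with DMSO and 100% = wells lacking PME-1 enzyme; inhibitors block probe labeling so polarization falls and inhibition rises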
Target sequence (Q9Y570 whole entry, looked up): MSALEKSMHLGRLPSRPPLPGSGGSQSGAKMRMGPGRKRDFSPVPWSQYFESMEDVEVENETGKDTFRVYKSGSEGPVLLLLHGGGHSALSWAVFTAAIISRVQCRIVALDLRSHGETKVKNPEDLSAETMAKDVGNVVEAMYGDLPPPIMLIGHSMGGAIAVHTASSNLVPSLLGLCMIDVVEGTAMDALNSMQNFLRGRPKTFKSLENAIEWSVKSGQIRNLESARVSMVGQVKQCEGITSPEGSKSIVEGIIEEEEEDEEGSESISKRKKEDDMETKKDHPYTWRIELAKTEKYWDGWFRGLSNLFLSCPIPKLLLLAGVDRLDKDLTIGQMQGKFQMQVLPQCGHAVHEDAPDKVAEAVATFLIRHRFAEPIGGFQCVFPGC
GSTO1 inh = GSTO1 inhibition, counter-screen for RBBP9 inhibitors; P78417; actives 1.1% (n = 300,000); AID 1974; recombinant GSTO1, activity-based probe fluorescence polarization; inhibition, % at 5.96 µM;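 active = inhibition above the campaign mean inhibition plus 3 SD, cut at about 35% in these data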;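 also: 0% = GSTO1-1 with DMSO and 100% = wells lacking GSTO1-1 enzyme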
PAD4 inh = blocks human protein arginine deiminase 4; recombinant PAD4, RCA probe fluorescence polarization; AID 485272; actives 0.41% (n = 330,000); Q9UM07; inhibition, % at 6.36 µM;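 active = percent inhibition above a cutoff equal to the mean of all tested compounds plus 3 SD, cut at about 15% in these data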;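 also: 0% = PAD4 with RCA probe and DMSO and 100% = probe without PAD4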
GSTO1 inh conf = GSTO1 (human) inhibition, confirmation; recombinant GSTO1, probe fluorescence polarization; actives 54% (n = 2,400); AID 2176; shares compounds with GSTO1 inh; inhibition, % at 5.96 µM;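 active = inhibition above the primary screen's cutoff, its mean inhibition plus 3 SD, cut at about 35% in these data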;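 also: loss of polarization as inhibitors block binding of rhodamine sulfonate ester activity probe; 0% = GSTO1 with DMSO and 100% = wells lacking GSTO1 enzyme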
GSTO1 ABPP inh = GSTO1 (human) inhibition by gel ABPP; recombinant GSTO1, gel ABPP SE-Rh probe fluorescence; shares compounds with GSTO1 inh; inhibition, % at 1 µM; actives 30% (n = 130);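 active = inhibition of the enzyme GSTO1 above about 75%, limit read from the data; inactive = inhibition below that limit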
Numbers without * were called inactive; . = no result shown.

SMILES	LYPLA1 inh	Fam108B inh	LYPLA2 counter	PME-1 primary	GSTO1 inh	PAD4 inh	GSTO1 inh conf	others
Cc1ccc(S(=O)(=O)c2c(N)n(CCCO)c3nc4ccccc4nc23)cc1	4	3	3	10	60*	-18	9
CCCCn1c(N)c(N(CC(C)C)C(=O)c2cccc(-n3cnnn3)c2)c(=O)[nH]c1=O	3	0	4	5	-1	-3	.
COc1ccc(OC)c(C(=O)COC(=O)COc2ccccc2)c1	.	.	.	.	.	5	.
CC(C)NC(=O)NC(=O)CN1c2cccc3cccc(c23)S1(=O)=O	-1	-2	1	5	7	-1	.
O=C(COc1ccc(Br)cc1)N1CCN(S(=O)(=O)/C=C/c2ccccc2)CC1	-2	4	9	9	1	-3	.
CCOC(=O)c1nc2ccccc2nc1C	-2	2	2	5	0	-1	.
O=S(=O)(c1ccccc1)N(CC1CO1)c1cccc2ccccc12 (configuration not stated)	-7	-1	-9	0	75*	-4	90*	GSTO1 ABPP inh=20
CCCCNC(=O)CCn1c(=O)c2ccccc2n(CC(=O)NCCc2ccc(OC)c(OC)c2)c1=O	2	0	7	-1	1	-1	.
O=C(N/N=C\c1ccc([N+](=O)[O-])o1)C1COc2ccccc2O1 (configuration not stated)	1	11	3	4	28	-1	.
CC1OC(Nc2cccc3ccccc23)C(O)C(O)C1O (configuration not stated)	-1	10	1	-1	49*	-17	8
CCCN(CC(=O)Nc1ccc(C(N)=O)cc1)CC(=O)Nc1ccc(F)c(F)c1F	-3	-7	-16	-6	0	-1	.
CN(C)c1ccc(NS(=O)(=O)c2ccc(-c3csnn3)cc2)cc1	3	1	0	11	39*	5	30
COc1ccc(C(CC(=O)c2ccc(O)cc2)S(=O)(=O)c2ccc(C)cc2)cc1 (configuration not stated)	3	1	3	0	40*	-1	-5
Cc1cccc2sc(NNC(=O)c3cc(-c4cccs4)nc4ccccc34)nc12	-8	-7	-9	1	-16	0	.
Cc1ccc(S(=O)(=O)N(C(=O)c2ccncc2)c2ccc(OC(=O)c3ccncc3)c3ccccc23)cc1	-3	1	4	1	43*	-7	3
Cc1cc(C(=O)CSc2nnc(N)s2)c(C)n1CCc1ccc(Cl)cc1	-1	-3	1	-11	1	-2	.
CCOC(=O)C1CCCN(Cc2ccc(OC)c(OCc3ccccc3)c2)C1 (configuration not stated)	-1	0	-2	1	10	-4	.
N#CC1(c2nc3ccccc3[nH]2)CC1c1ccc2c(c1)OCO2 (configuration not stated)	1	-1	0	-9	46*	-3	33
CCOC(=O)Cc1csc(N/N=C/c2cccc([N+](=O)[O-])c2)n1	2	1	1	4	-5	-2	.
CCN(CC)c1ccc(/C=N/NC(=O)Nc2ccccc2)cc1	0	6	1	12	12	0	.
Cc1ccc(N(CCC#N)C(=O)CCl)cc1C	0	-3	9	9	93*	9	90*	GSTO1 ABPP inh=18
CC(C)(C)c1cc[n+](C2=C([O-])c3ccccc3C(=O)/C2=N\S(=O)(=O)c2cccs2)cc1	-1	7	-4	10	80*	2	89*
O=C(O)c1ccc(N=N/C(=N\Nc2ccc(C(=O)O)cc2)c2ccccc2)cc1	5	6	8	1	39*	1	67*
Cc1onc(-c2c(Cl)cccc2Cl)c1C(=O)N(C)Cc1ccccc1	0	0	4	-4	3	-4	.
COc1ccc(Cn2c(N)c(C#N)c3nc4ccccc4nc32)cc1OC	-4	-1	2	0	11	-19	.
